# Reference: the supplement of paper PMC6555819
# Tested on: PPARg homodimer (NR concentration 180 nM)
# Experiment: PBM binding z-score (relative to random genomic background probes); higher = stronger binding; sequences stand for … in GC…GCGATTGACAGCGTAGAATGAAGG
# Method in brief: (§1)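 Random background probes are the reference for binding z-scores. These scores derive from regression-normalized fluorescence on custom Agilent 4×180K protein-binding microarrays incubated 1 h with ligand-free nuclear receptor dimers. Binding was detected with antibodies against each partner (one per run).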
row,Sequence,PBM binding z-score
1,TCTTGTAGATCAAGCAGGTTAATAAAGCCTGAGT,0.27
2,CCAGACAGGTGAAAGGTACCTCAGTCTGGTACGC,0.247
3,CGTCCAAGGGCATAGGAGGTCAGTGAAGACAGAT,1.67
4,CAAACTAGGTCACGATAGGTCAAAGTCGAATGAC,4.63
5,TCTCGGAGGACACCAAGGTCAGAGCTTTCCAGAG,1.73
6,TCATATAGGTAAAGGTGAAAGGCGAACGATATGA,1.25
7,CGAACGAGGGCATGAGTTGATCGCAAATGCCGAT,-0.0725
8,GCTCCTAGGTCAACTGATGGTCAGCTAAAGCTCG,2.06
9,AGTCAAAGTTCATCTAGCTAACGTAAGATATGCT,2.37
10,TTTCCAAGGTGAGCTGAGGTCGTTGATCCAACTC,0.272
11,CCTAGCAGGCCAATCTGGGTTACTCAAGGCTTGA,-0.705
12,TCTGCTAGGTCAGTAGGTCAGCTAACGAGCTGCC,0.729
13,CGTCCAAGGTCAAGGACAGTGAAAGAGACTCGAA,2.55
14,CTCAAAAGGTCGTGCTCAGGTGAGTATACCAAAC,1.51
15,ACTAGAAGGCCAAGTTTGGGTCACTCAAACAAAG,0.742
16,GCAGACAGGTGAGACGCAGGTAACTCAGGGTGGC,-0.513
17,ACTAGCAGGCCAAGGGTCAATCAAGATTAGTCCG,1.86
18,AGTGAAAGTTCATCTAGGTAACGTAAGATATGCT,2.58
19,CAAACTAGGTCACAGGAAGGTCAAAGTCCGCATG,6.59
20,CGTCCAACGTCAATGCTAGGTCAGTGAAAGCATT,-0.138

row,Sequence,PBM binding z-score
1,AATGCAGGGTCACTAGGCCAGAGTAGGTACGAAT,2.1
2,ACTGACAGGTGAGTGAAGGTAACTCAGCTGGACG,-0.647
3,ACTATTAGTCGACTTAGGGCAACCGATACGACGC,-0.309
4,TCATATAGGTAAATGCTAAGTGAAAGTCCGATCT,0.521
5,CCTCGGAGGACGACAGGAGGTCAGAGCTGCCAGA,1.19
6,CCGACTGAGGCAAGGTTACCATAACGCACAGCCA,0.4
7,TTACCAAGGTGAAAGGTCGTCGATGCACGCCTTG,1.99
8,CGAACTAAGTCAAGGACAGTGAATCTCCGCACGC,-0.418
9,CGTCTAAGGTCAGAGAGGTCAGTGAATGCCGAGT,4.52
10,TGAATGAGGTGATAAGATCAGGGAACGTTGCAAA,-0.472
11,CCTAGCAGGCCAGGGTCACTGAAGCATTTCGCTT,1.08
12,TTATATAGGTAAACAGGTGAAAGTCCGTAAGTTA,1.4
13,TAGCCTAGGTCCGATCGGGCCAGTATACGCTATA,-1.58
14,AGAACGAGGGCAGGCTGAGTTGATAGCAGAGTAG,-0.517
15,GCTTACGGGTCAAAGATTATAGCATGAATAGAAT,1.35
16,TCTAGCAGGCCACAGGGTCACTCAAGAGGTACGG,1.75
17,TAGCCTAGGTCACTGGGCCAGTATAGTACGCATC,0.976
18,TTACCAAGATGAAGGTCGTTGATCCCTCTGTAGA,0.704
19,GATATAGGGTCAAGGCCAGAGTACGCGTATTGAT,3.01
20,GCGAATGGGGCAAAGCAGGTTACCATAAGGTTGG,0.664

# Tested on: PXR:RXRa (NR concentration 270 nM, RXRa partner concentration 90 nM)
# Experiment: as above
# Method in brief: as §1
row,Sequence,PBM binding z-score
1,TCTTGTAGATCAAGCAGGTTAATAAAGCCTGAGT,0.447
2,CCAGACAGGTGAAAGGTACCTCAGTCTGGTACGC,0.109
3,CGTCCAAGGGCATAGGAGGTCAGTGAAGACAGAT,4.38
4,CAAACTAGGTCACGATAGGTCAAAGTCGAATGAC,5.42
5,TCTCGGAGGACACCAAGGTCAGAGCTTTCCAGAG,2.54
6,TCATATAGGTAAAGGTGAAAGGCGAACGATATGA,0.986
7,CGAACGAGGGCATGAGTTGATCGCAAATGCCGAT,0.503
8,GCTCCTAGGTCAACTGATGGTCAGCTAAAGCTCG,2.28
9,AGTCAAAGTTCATCTAGCTAACGTAAGATATGCT,4.83
10,TTTCCAAGGTGAGCTGAGGTCGTTGATCCAACTC,4.97
11,CCTAGCAGGCCAATCTGGGTTACTCAAGGCTTGA,-0.391
12,TCTGCTAGGTCAGTAGGTCAGCTAACGAGCTGCC,1.3
13,CGTCCAAGGTCAAGGACAGTGAAAGAGACTCGAA,3.63
14,CTCAAAAGGTCGTGCTCAGGTGAGTATACCAAAC,3.24
15,ACTAGAAGGCCAAGTTTGGGTCACTCAAACAAAG,1.2
16,GCAGACAGGTGAGACGCAGGTAACTCAGGGTGGC,-0.282
17,ACTAGCAGGCCAAGGGTCAATCAAGATTAGTCCG,3.34
18,AGTGAAAGTTCATCTAGGTAACGTAAGATATGCT,4.68
19,CAAACTAGGTCACAGGAAGGTCAAAGTCCGCATG,5.73
20,CGTCCAACGTCAATGCTAGGTCAGTGAAAGCATT,0.124

row,Sequence,PBM binding z-score
1,AATGCAGGGTCACTAGGCCAGAGTAGGTACGAAT,3.26
2,ACTGACAGGTGAGTGAAGGTAACTCAGCTGGACG,-0.21
3,ACTATTAGTCGACTTAGGGCAACCGATACGACGC,-0.188
4,TCATATAGGTAAATGCTAAGTGAAAGTCCGATCT,0.632
5,CCTCGGAGGACGACAGGAGGTCAGAGCTGCCAGA,1.89
6,CCGACTGAGGCAAGGTTACCATAACGCACAGCCA,0.18
7,TTACCAAGGTGAAAGGTCGTCGATGCACGCCTTG,4.17
8,CGAACTAAGTCAAGGACAGTGAATCTCCGCACGC,-0.229
9,CGTCTAAGGTCAGAGAGGTCAGTGAATGCCGAGT,6.51
10,TGAATGAGGTGATAAGATCAGGGAACGTTGCAAA,-0.0646
11,CCTAGCAGGCCAGGGTCACTGAAGCATTTCGCTT,3.04
12,TTATATAGGTAAACAGGTGAAAGTCCGTAAGTTA,0.532
13,TAGCCTAGGTCCGATCGGGCCAGTATACGCTATA,-1.01
14,AGAACGAGGGCAGGCTGAGTTGATAGCAGAGTAG,0.169
15,GCTTACGGGTCAAAGATTATAGCATGAATAGAAT,3.23
16,TCTAGCAGGCCACAGGGTCACTCAAGAGGTACGG,2.71
17,TAGCCTAGGTCACTGGGCCAGTATAGTACGCATC,1.32
18,TTACCAAGATGAAGGTCGTTGATCCCTCTGTAGA,1.15
19,GATATAGGGTCAAGGCCAGAGTACGCGTATTGAT,4.14
20,GCGAATGGGGCAAAGCAGGTTACCATAAGGTTGG,0.467
